Among all 360,000 compounds or so, about 11,000 (3.1%) were called active. Roughly 4% stayed inconclusive and do not appear here. The full list was thinned out, with actives kept by preference. Values without a mark were called inactive. The call rests on the fitted dose curve; in most records, active means well fitted inhibition curve with a large enough effect; inconclusive means small, poorly fitted or top-dose-only effect; inactive means no such curve, though single readings can be large or run the other way.
Target: Schistosoma mansoni thioredoxin glutathione reductase (TGR) (UniProt Q962Y6)
Assay: qHTS Assay for the Inhibitors of Schistosoma Mansoni Peroxiredoxins; further: nearly all actives have a fitted effect of over 60% in size
Conditions: purified TGR, DTNB reduction, TNB absorbance 405 nm; series mostly up to 114 µM; activity change, negative = inhibition: at the top concentration
From the text: Schistosomiasis is a major neglected tropical disease that currently affects over 200 million. It is caused by different species of flatworms, such as Schistosoma mansoni. Over the last century, drugs to treat the disease have evolved from potassium antimonyl tartrate, artemisinin, oxamniquine, to praziquantel, with praziquantel remaining the universally-used single drug of choice over the past three decades. However, transmission rates have changed little with praziquantel, and there is evidence for the development of drug resistant parasites. Because there is currently no suitable alternative therapy available, there is an urgent need to identify new targets and drugs for schistosomiasis treatment. Thioredoxin glutathione reductase (TGR), one uniquely positioned S. mansoni enzyme, has been identified as a major component of the worms' distinct and compressed antioxidant "firewall". TGR is a multifunctional enzyme that catalyzes the interconversion between reduced and oxidized forms of both glutathione (GSH) and thioredoxins, thus making it an attractive new antiparasitic target. Recently, a quantitative high-throughput screen of the NIH Molecular Libraries Small Molecule Repository (MLSMR, ~71K at the time of the screen in 2007) was performed using an assay that targeted both TGR and peroxiredoxin2 (Prx2, an H2O2-reducing enzymatic component of the S. mansoni redox "firewall") by following the decrease of NADPH fluorescence. […] Additional mechanistic link between exogenous NO donation and parasitic injury for the oxadiazole-2-oxide class of compounds was also expanded and better defined. Although the screen addressed both TGR and Prx2, the assay required post-screen target deconvolution for further characterization of the actives. In addition, the fluorescence assay was also subject to fluorescence interference from compound library members. We have developed a 1536-well-based kinetic HTS assay to address TGR alone. The assay followed the reduction of 5, 5'-dithiobis (2-nitrobenzoic acid) (DTNB) (Ellman's reagent) by NADPH and measured the increase in absorbance at 412 nm of the reaction product, TNB. […] This assay format can be used to screen the current MLSMR collection (with >300K compounds available) to find novel TGR inhibitors. Furoxan is a good choice to serve as a positive control in the primary HTS assay.
Three microliters of reagents (100 uM NADPH and 20 nM TGR or 100 uM NADPH as no-enzyme control) were dispensed into 1,536-well black clear-bottomed plates. Compounds (23 nL) were transferred via Kalypsys pin tool equipped with 1536-pin array (10 nL slotted pins, V&P Scientific, San Diego, CA). The plates were then be incubated for 15 min at room temperature, and 1 uL aliquot of 500 uM NADPH were added, immediately followed by a 1 uL aliquot of 15 mM DTNB to start the reaction. The plate was transferred to a ViewLux high-throughput CCD imager (Perkin-Elmer, Wellesley, MA) where kinetic measurements of the TNB absorbance were acquired using a 405 excitation filter. Throughout the screen, reagent bottles and all liquid lines were made light-tight to minimize reagent degradation. All screening operations were performed on a fully integrated robotic system (Kalypsys, San Diego, CA) containing one RX-130 and two RX-90 anthropomorphic robotic arms (Staubli, Duncan, SC). Library plates were screened starting from the lowest and proceeding to the highest concentration, and a "double-dipping" step of the highest concentration was required to access higher concentrations of compounds. Vehicle-only plates, with DMSO being pin-transferred to the entire column 5-48 compound area, were inserted uniformly at the beginning and the end of each library in order to monitor for and record any shifts in the background, which can be affected by reagent dispensers or loss in enzyme activity overtime. […]
On the % scale 0 is the no-effect control and ±100 the full control effect; potency means the concentration at half of the fitted maximal effect.

| SMILES | activity change, negative = inhibition [%] | Potency |
| --- | --- | --- |
| CN(C)N=Nc1ccc2nc[nH]c2c1 | – | 39.8 µM (active) |
| O=C(Nc1ccccc1)O/N=C1\CCCCC1c1ccc([N+](=O)[O-])cc1[N+](=O)[O-] (stereo not given) | 8.17 | – |
| Cn1cnnc1Sc1ccc(S(C)(=O)=O)cc1[N+](=O)[O-] | – | 35.5 µM (active) |
| Cc1cc(NC(=O)CC(C)C)cc(-c2nc3ncccc3o2)c1O | 1.96 | – |
| Cc1ccc(Cl)cc1N1CCN(C(=O)c2cnc3c(-c4ccc(F)cc4)c(C)nn3c2C)CC1 | -1.63 | – |
| COc1ccc(CN2CCC(n3nccc3NC(=O)CCCc3ccccc3)CC2)cc1C | 5.46 | – |
| Cc1cccc(C(=O)NC(=S)N(C)C2CCCCC2)c1 | 7.05 | – |
| O=C(NCc1ccco1)c1cc2sccc2n1Cc1ccc(F)cc1 | -20.7 | – |
| Cc1cc(C)c2c(NC(=O)C3CC3)nn(C)c2n1 | 13.4 | – |
| O=C(CN1CCN(S(=O)(=O)c2cc(Cl)ccc2Cl)CC1)c1ccc(O)c(O)c1 | – | 17.8 µM (active) |
| COc1ccccc1NC(=O)c1oc2ccccc2c1NC(=O)C(C)C | 4.86 | – |
| Cc1ccc(S(=O)(=O)N(CC(=O)Nc2ccc(Cl)cc2Cl)c2ccccc2C)cc1 | 3.93 | – |
| COC(=O)CN(C(=S)Nc1ccc(Cl)cc1)C1CC(=O)N(c2ccc(OC)cc2)C1=O (stereo not given) | 3.21 | – |
| COCCn1c(SCC(=O)c2cc(C)ccc2C)nc2cc(C(=O)NC3CCCC3)ccc2c1=O | -1.98 | – |
| CCOc1cccc(-c2nn3c(-c4ccccn4)nnc3s2)c1 | 0 | – |
| COc1ccccc1C(=O)Nc1ccc(OCc2nnc3c4ccccc4c(C)nn23)cc1 | -1.05 | – |
| Cc1ccc(CNC(=O)c2c(O)nc3c(C)cccn3c2=O)cc1 | 1.88 | – |
| COc1ccccc1NC(=O)c1sc2nc(C)c(C(=O)Nc3ccc(Cl)cc3)c(-c3ccc(Br)cc3)c2c1N | 2.29 | – |
| COc1ccc(COCCN2CCN(S(=O)(=O)c3ccccc3)CCC2=O)cc1 | -10.8 | – |
| C/C(=N\N1CCN(Cc2ccc(C)cc2)CC1)c1ccco1 | 2.61 | – |
| CCOC(=O)c1c(C)[nH]c(CCC(=O)NCCCN2CCN(c3cc(C)ccc3C)CC2)c1C | -6.6 | – |
| CC(C)(C)OC(=O)N1CCC(c2c(C(=O)NCc3ccccn3)cnn2-c2ccc(F)cc2)CC1 | 25.3 | – |
| CC1CCCN(c2csc3ccc(F)cc3c2=O)C1 (stereo not given) | -10.8 | – |
| CCN(C(=O)CSc1ncn[nH]1)c1cccc2ccccc12 | -5.37 | – |
| CCc1ccc(NC(=O)CSc2nc3c([nH]c4ccccc43)c(=O)n2-c2cccc(OC)c2)cc1 | 7.94 | – |

| SMILES | activity change, negative = inhibition [%] | Potency |
| --- | --- | --- |
| CC1=C(C/C=C(\C)CCCC(C)CCCC(C)CCCC(C)C)C(=O)c2ccccc2C1=O (stereo not given) | – | 28.2 µM (active) |
| Cc1ccc(-c2cc(N)n(Cc3cccc(Cl)c3)n2)cc1 | 8.78 | – |
| C/C(=C\c1ccccc1)C1NC(=O)c2c(sc3c2CCCC3)N1 (stereo not given) | -10.9 | – |
| O=C(CC1Oc2ccc(Cl)cc2NC1=O)NCc1ccccc1 (stereo not given) | -12.8 | – |
| CCO[C@H]1OC(C(=O)O)=C[C@@H](C2CCCCC2)[C@@H]1CCCO | -1.63 | – |
| O=c1[nH]c2cc(Br)ccc2n2cccc12 | -2.58 | – |
| CCCCn1c(=N)c(S(=O)(=O)c2ccccc2)cc2c(=O)n3cccc(C)c3nc21 | 11.7 | – |
| C=CCn1c(SCC(=O)NC(=O)Cc2ccccc2)nc2ccccc2c1=O | – | 89.1 µM (active) |
| COc1ccc(C(=O)CSc2nnc(COc3ccccc3)n2Cc2ccco2)cc1 | – | 39.8 µM (active) |
| COc1cccc(N=C2SC(C(=O)Nc3cccc(Cl)c3)CC(=O)N2C)c1 (stereo not given) | -12.8 | – |
| O=C(Nc1ccccc1N1CCOCC1)c1ccncc1 | -6.43 | – |
| CCOc1ccc(CCNC(=O)c2csc3c2CCCCC3)cc1 | 3.2 | – |
| COc1cc(Cl)c(C)cc1NC(=O)CSc1nnc(-c2ccco2)n1CC(C)C | – | 25.1 µM (active) |
| Cc1cccc(-n2c(O)c(C=Nc3ccccc3N)c(=O)[nH]c2=O)c1 | -31.6 | – |
| CC(C)S(=O)(=O)c1oc(-c2ccc(F)cc2)nc1S(=O)(=O)c1ccc(F)cc1 | – | 2.24 µM (active) |
| O=C(NCc1ccc2c(c1)CCN2C(=O)c1ccccc1)c1ccccc1 | 2.49 | – |
| CN1CCN(C(=O)C2=C[C@H](c3ccc4c(c3)OCO4)C[C@H](OCc3ccc(CO)cc3)O2)CC1 | -1.84 | – |
| CC(C)c1ccc(O)c(CN2CCN(c3ccccc3)CC2)c1 | 4.78 | – |
| Cc1onc(-c2c(Cl)cccc2Cl)c1C(=O)c1c[nH]c(C(=O)NC2CC2)c1 | -6.99 | – |
| CCN(CC)c1ccc(NS(=O)(=O)c2cc(-c3cc(C)no3)ccc2C)c(C)c1 | -22.1 | – |
| COc1ccc(-c2onc3ccc(C(C)=O)cc23)cc1 | -31.4 | – |
| Cc1cccc(OCCSc2nc3ccc(NC(=O)COc4ccccc4C)cc3s2)c1 | -8.79 | – |
| O=C(Nc1ncc2c(n1)CC(c1ccco1)CC2=O)c1ccc(Cl)cc1 (stereo not given) | – | 44.7 µM (active) |
| CCc1ccc(CN(C)C(=O)CCc2nnc(-c3ccc(-c4ccccc4)cc3)o2)nc1 | – | 35.5 µM (active) |
| CCN(CC(=O)NCc1ccc(Cl)cc1)C(=O)c1c(C)noc1C | -9.68 | – |
